This note sets out measurements from PubChem BioAssay AID588333 (National Center for Advancing Translational Sciences (NCATS), 2011).

Activity calls are given as the source filed them.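 How the source made its calls: active means compounds that kill cultured T. brucei parasites with a half-maximal potency under 200 micromolar; inactive means compounds with no measurable potency.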

The test can be described thus: Confirmatory Assay to Find Inhibitors of T. brucei phosphofructokinase: T. brucei in vitro Parasite Assay. The settings on record: T. brucei brucei culture viability, Alamar Blue, 72 h. An excerpt:
Various species of the protozoan family Trypanosomatidae are responsible for a range of serious human diseases in tropical and subtropical areas of the world. […] Many of the disorders caused by trypanosomatids are fatal if left untreated, but most currently used drugs are inefficient and toxic. […] Oxidative metabolism involving the mitochondrial tricarboxylic acid cycle and oxidative phosphorylation are repressed in these parasites, and recent RNA interference (RNAi) experiments have shown that even partial depletion of certain individual glycolytic enzymes can lead to the death of cultured parasites. One such glycolytic enzyme, phosphofructokinase (PFK), catalyzes the formation of fructose-1,6-bisphosphate (F1,6BP) and ADP from fructose-6-phosphate (F6P) and ATP, and in many metabolic circumstances makes an important contribution to the control of flux through the glycolytic pathway. As a specific glycolytic target, PFK is particularly attractive as it catalyzes the first irreversible step in glycolysis, and structural and kinetic studies have shown very substantial and essential differences from corresponding host enzymes, allowing for the discovery of parasite-selective inhibitors. Selected active compounds were additionally tested in a well-validated in vitro parasite assay to determine the relative potencies of lead compounds against live T. brucei cultures. H Chemical Genomics Center [NCGC] NIH Molecular Libraries Probe Centers Network [MLPCN] MLPCN Grant: MH092153-01 Assay Submitter (PI): Malcom Walkinshaw, University of Edinburgh
Dilutions of T. brucei brucei were incubated in modified Iscove's cell culture medium (supplemented with 10% FBS, 0.05 mM bathocuproine sulfonate, 1.5 mM L-cysteine, 1 mM hypoxanthine, 0.2 mM 2-mercaptoethanol, 1 mM sodium pyruvate and 0.16 mM thymidine) with titrations of compound for 72 hours. The cell density is adapted so that after 72 hours of incubation, the cells are at the end of the logarithmic growth phase (~5x104 tryps/mL). General morphology and motility were recorded after incubation, and Alamar Blue dye was added as a fluorescent marker of viability (ex530/em590) and read on a fluorescent plate reader following 4 hrs of incubation at 37 degrees C. The results of this assay were used to prioritize medicinal chemistry efforts in conjunction with the human cell toxicity assay to give a measure of relative parasite/host toxicity ratio.
(The colour change of resazurin is a common sign of viable cells or microbes.)
Take `O=C(Cc1ccc(Cl)c(Cl)c1)Nc1ccc(S(=O)(=O)Nc2cccc(C(=O)O)c2)cc1`: the Potency was 105 µM (active).
For `Cc1cc(NS(=O)(=O)c2ccc(NC(=O)Cc3ccc(Cl)c(Cl)c3)cc2)on1`, the Potency was 157 µM (active).
The same measure, in the same setting: next, `O=C(Cc1ccc(Cl)c(Cl)c1)Nc1ccc(S(=O)(=O)Nc2ccon2)cc1`: 16.3 µM (active).
Same read-out and setting: for `Cc1cc(NS(=O)(=O)c2ccc(NC(=O)Cc3ccc(Cl)c(Cl)c3)cc2)no1` the value was 26.8 µM (active); for `Cc1cc(NS(=O)(=O)c2ccc(NC(=O)Cc3ccc(Cl)c(F)c3)cc2)no1`, 38.9 µM (active).
Take `O=C(Cc1ccc(Cl)c(Cl)c1)Nc1ccc(S(=O)(=O)Nc2ccc(C(=O)O)cc2)cc1`: the molecule was called inactive.
Turning to `COc1ccc(CC(=O)Nc2ccc(S(=O)(=O)Nc3cc(C)on3)cc2)cc1OC`, the molecule was classed as inactive.
